Our source for the growth values is PubChem BioAssay (NCI).

The panel holds about 83,000 compounds, 20% with a hit somewhere; the sample as a whole holds those more often.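 How to read the values: 0–100, growth inhibition (40 = 60% inhibited); 0, no net growth; -100 to 0, cell death (-40 = 40% of starting cells died; -100 = all dead).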 Unmarked numbers belong to inactive results. Activity calls are given as the source filed them. Rule for the calls: active = growth percent below 10; inactive = the rest.

Some test systems named below: SK-MEL-2 melanoma; EKVX NSCLC; SN12C renal; UO-31 renal; TK-10 renal; ACHN renal; CAKI-1 renal; A498 renal; CCRF-CEM leukemia; MOLT-4 leukemia; SR leukemia; RPMI-8226 leukemia; OVCAR-8 ovarian; OVCAR-5 ovarian; OVCAR-4 ovarian; SK-OV-3 ovarian; IGROV1 ovarian; OVCAR-3 ovarian; HS 578T breast; NCI/ADR-RES ovarian.
Holding throughout (assay): NCI-60 one-dose screen, 48 h (100 = growth as untreated, 0 = no growth, -100 = all killed)
Conditions in all cases: 10 µM unless noted

For the compound `CC(=C(c1ccc(OCCN2CCCCC2)cc1)c1ccc(OCCN2CCCCC2)cc1)c1ccc(Cl)cc1`, the growth in the assay with SK-MEL-2 melanoma was -82.9% (active); in the assay with EKVX NSCLC it was -86.4% (active); with SN12C renal, -91.1% (active); in the assay on UO-31 renal it was -96% (active); with TK-10 renal, -88.5% (active); in the assay with ACHN renal, -99.1% (active). In addition, the growth with CAKI-1 renal is -98.4% (active); with A498 renal, -85.9% (active); in the assay on CCRF-CEM leukemia, -71.5% (active); in the assay with MOLT-4 leukemia it was -71.2% (active); in the assay on SR leukemia, -60.3% (active); in the assay on RPMI-8226 leukemia it was -61.7% (active). Also, the growth was -77.4% (active) with OVCAR-8 ovarian; -92.5% (active) in the assay with OVCAR-5 ovarian; -88.8% (active) with OVCAR-4 ovarian; -91.1% (active) with SK-OV-3 ovarian; -83% (active) in the assay with IGROV1 ovarian; -91.4% (active) in the assay on OVCAR-3 ovarian. In addition, the values for the growth in the assay with HS 578T breast and with NCI/ADR-RES ovarian were -72.4% (active) and -90.8% (active), respectively.
In the case of `COc1ccc(/C=C/C(c2cc(OC)c(OC)c(OC)c2)n2cncn2)cc1` (stereo not given), the growth with SK-MEL-2 melanoma is 12.9%; in the assay on EKVX NSCLC, 66%; in the assay on SN12C renal it was 62%; in the assay with UO-31 renal, 64.4%; with TK-10 renal, 48.5%; in the assay on ACHN renal, 57.5%. Besides, the growth with CAKI-1 renal is 51.6%; with A498 renal, 36.4%; in the assay with CCRF-CEM leukemia, 35.1%; in the assay on MOLT-4 leukemia it was 39.4%; with SR leukemia it was 18.9%; in the assay with RPMI-8226 leukemia it was 50.8%. Moreover, the growth with OVCAR-8 ovarian was 52.2%; in the assay on OVCAR-5 ovarian, 90.2%; in the assay on OVCAR-4 ovarian, 96.8%; in the assay on SK-OV-3 ovarian it was 35.5%; in the assay on IGROV1 ovarian, 64.6%; with OVCAR-3 ovarian, 9.06% (active). Moreover, the growth in the assay on HS 578T breast was 51.2%; in the assay on NCI/ADR-RES ovarian, 36.3%.
On to `COc1cccc(CCNc2ncnc3c2ncn3Cc2nnc3c4ccccc4c(Cl)nn23)c1`, for which the growth in the assay on SK-MEL-2 melanoma is 20.2%; in the assay with EKVX NSCLC, 73.9%; in the assay with SN12C renal, 46.9%; with UO-31 renal, 25.2%; in the assay on TK-10 renal, 67.4%; in the assay with ACHN renal, 24.9%. Also, the growth in the assay with CAKI-1 renal is 18.3%; in the assay on A498 renal it was 83.4%; in the assay with CCRF-CEM leukemia it was 34%; in the assay with MOLT-4 leukemia, 20.8%; in the assay with SR leukemia, 33.5%; in the assay with RPMI-8226 leukemia, 48.8%. Besides, the growth in the assay with OVCAR-8 ovarian is 40.3%; in the assay on OVCAR-5 ovarian, 102%; with OVCAR-4 ovarian it was 57.5%; with SK-OV-3 ovarian, 3.23% (active); in the assay on IGROV1 ovarian, 40%; in the assay on OVCAR-3 ovarian, 64%. For the same compound, the growth in the assay with HS 578T breast was 40.8%; in the assay on NCI/ADR-RES ovarian, 40.7%.
On to `CO[C@H]1CC(=O)n2c3ccccc3c3c4c(c5c6ccccc6n1c5c32)C(=O)NC4=O`, for which the growth in the assay with SK-MEL-2 melanoma was 70.5%; in the assay on EKVX NSCLC it was 71.8%; in the assay on SN12C renal, 65.6%; in the assay on UO-31 renal it was 71.3%; in the assay with TK-10 renal, 37.3%; in the assay with ACHN renal, 68.1%. The growth in the assay with CAKI-1 renal is 58.1%; in the assay with A498 renal it was 56.2%; in the assay with CCRF-CEM leukemia, 78.3%; in the assay with MOLT-4 leukemia it was 74.9%; in the assay with SR leukemia, 20.8%; with RPMI-8226 leukemia it was 88%. Besides, the growth was 37.1% in the assay with OVCAR-8 ovarian; 120% in the assay on OVCAR-5 ovarian; 24.6% with OVCAR-4 ovarian; 68.1% in the assay on SK-OV-3 ovarian; 37.3% with IGROV1 ovarian; 56.1% in the assay on OVCAR-3 ovarian. Further, the growth in the assay with HS 578T breast is 27.6%; in the assay with NCI/ADR-RES ovarian, 36.2%.
On to `C#CCNC(=O)[C@]1(C)CCC[C@@]2(C)[C@H]1CC=C1C=C(C(C)C)CC[C@@H]12`, for which the growth is 95.9% with SK-MEL-2 melanoma; 94.6% in the assay on EKVX NSCLC; 96.7% in the assay on SN12C renal; 88.8% in the assay on UO-31 renal; 99.7% with TK-10 renal; 106% with ACHN renal. For the same compound, the growth in the assay with CAKI-1 renal was 87.9%; in the assay on A498 renal, 102%; in the assay with CCRF-CEM leukemia, 110%; in the assay with MOLT-4 leukemia it was 87.9%; with SR leukemia it was 105%; in the assay on RPMI-8226 leukemia, 103%. Further, the growth in the assay with OVCAR-8 ovarian is 113%; in the assay on OVCAR-5 ovarian it was 113%; with OVCAR-4 ovarian it was 101%; in the assay with SK-OV-3 ovarian it was 104%; in the assay on IGROV1 ovarian it was 99.3%; with OVCAR-3 ovarian, 106%. Besides, the growth is 106% with HS 578T breast and 104% in the assay with NCI/ADR-RES ovarian.
`O=C(CC(=O)Nc1cccc(C(=O)O)c1)Nc1cccc(C(=O)O)c1`: the growth in the assay with SK-MEL-2 melanoma was 90.7%; in the assay with EKVX NSCLC, 101%; in the assay with SN12C renal, 102%; in the assay with UO-31 renal it was 88.5%; in the assay on TK-10 renal it was 102%; in the assay on ACHN renal, 91.6%. Further, the growth is 86.5% in the assay on CAKI-1 renal; 104% with A498 renal; 94.2% in the assay with CCRF-CEM leukemia; 103% in the assay with MOLT-4 leukemia; 96% in the assay on SR leukemia; 100% in the assay with RPMI-8226 leukemia. Besides, the growth with OVCAR-8 ovarian was 107%; in the assay with OVCAR-5 ovarian it was 101%; in the assay on OVCAR-4 ovarian, 97.8%; with SK-OV-3 ovarian it was 106%; in the assay on IGROV1 ovarian, 109%; in the assay on OVCAR-3 ovarian, 113%. Also, the growth in the assay with HS 578T breast was 100%; in the assay on NCI/ADR-RES ovarian it was 106%.
Consider `O=[N+]([O-])c1cc(NS(=O)(=O)c2ccccc2)ccc1NS(=O)(=O)c1ccccc1`, for which the growth is 99.6% with SK-MEL-2 melanoma; 119% in the assay on EKVX NSCLC; 90.4% in the assay with SN12C renal; 95.8% in the assay on UO-31 renal; 112% in the assay with TK-10 renal; 91.4% in the assay with ACHN renal. Besides, the growth is 129% in the assay with CAKI-1 renal; 115% in the assay on A498 renal; 96.3% in the assay with CCRF-CEM leukemia; 117% in the assay on MOLT-4 leukemia; 128% with SR leukemia; 109% in the assay with RPMI-8226 leukemia. Moreover, the growth was 93% with OVCAR-8 ovarian; 106% with OVCAR-5 ovarian; 106% in the assay with OVCAR-4 ovarian; 102% with SK-OV-3 ovarian; 119% in the assay on IGROV1 ovarian; 111% with OVCAR-3 ovarian. Also, the results for the growth in the assay on HS 578T breast and in the assay on NCI/ADR-RES ovarian were 98.5% and 105%, respectively.
On to `NS(=O)(=O)c1ccc(C(=O)NN2C(=O)c3c(Br)c(Br)c(Br)c(Br)c3C2=O)cc1`, for which the growth with SK-MEL-2 melanoma is 99%; in the assay with EKVX NSCLC, 99.7%; in the assay on SN12C renal it was 97.6%; with UO-31 renal, 81.7%; in the assay on TK-10 renal, 112%; in the assay on ACHN renal, 106%. In addition, the growth in the assay on CAKI-1 renal is 88%; with A498 renal, 81.7%; in the assay with CCRF-CEM leukemia, 101%; in the assay on MOLT-4 leukemia it was 100%; in the assay with SR leukemia, 94.5%; in the assay with RPMI-8226 leukemia, 102%. In addition, the growth in the assay with OVCAR-8 ovarian was 106%; with OVCAR-5 ovarian it was 107%; with OVCAR-4 ovarian, 104%; with SK-OV-3 ovarian it was 116%; with IGROV1 ovarian it was 104%; with OVCAR-3 ovarian, 105%. Further, the values for the growth in the assay on HS 578T breast and in the assay with NCI/ADR-RES ovarian were 94.6% and 110%, respectively.
